Target: COPS5 (UniProt Q92905)
Test: log2 ratio of Biotin-Ahx-Ub-VS probe labelling (fragment/DMSO); higher = less target engagement (more negative = stronger competition), active = hit call of the paper (q ≤ 0.05, log2 ratio ≤ -1)
Conditions: compound concentration: 200 uM; treatment time: 3 h
Protocol: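 Competitive ABPP in HEK293T cell lysate. Lysates were treated with each chloroacetamide fragment at 200 µM for 3 h, then with Biotin-Ahx-Ub-VS (0.5 µM, 1 h), NeutrAvidin-enriched and analysed by diaPASEF LC-MS/MS. Protein LFQ was median-normalised; average log2 ratio is fragment/DMSO from an unpaired t-test (n=3 treated, n=44 DMSO). Hits: q ≤ 0.05, log2 ratio ≤ -1, unique peptides ≥ 2.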

Sequence of COPS5 (Q92905 whole entry, looked up, the tested form may be a part): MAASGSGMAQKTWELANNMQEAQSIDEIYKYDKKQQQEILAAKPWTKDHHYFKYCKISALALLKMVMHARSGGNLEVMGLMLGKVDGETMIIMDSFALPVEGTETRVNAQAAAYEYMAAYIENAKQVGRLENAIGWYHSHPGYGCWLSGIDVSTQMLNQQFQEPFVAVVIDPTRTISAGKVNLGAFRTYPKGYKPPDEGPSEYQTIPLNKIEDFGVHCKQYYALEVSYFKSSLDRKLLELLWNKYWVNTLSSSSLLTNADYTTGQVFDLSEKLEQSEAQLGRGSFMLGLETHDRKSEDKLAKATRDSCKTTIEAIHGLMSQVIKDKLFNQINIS

log2 ratio of Biotin-Ahx-Ub-VS probe labelling, inactive:
O=C(CCl)N1CCC[C@@H]1c1ccon1 -0.115, O=C(CCl)NC1CCS(=O)(=O)c2ccccc21 (stereo not given) 0.159, Cc1cc(NC(=O)CCl)n(-c2ccccc2)n1 -0.0499, O=C(CCl)NCCC1COCCO1 (stereo not given) -0.0816, Cc1ccc(-c2nnc(C)[nH]2)c(NC(=O)CCl)c1 0.151, O=C(CCl)N1CC=C(c2c[nH]c3ccccc23)CC1 -0.0638, Cc1ccc(CC(CO)CNC(=O)CCl)cc1 (stereo not given) 0.0248, CC(C)n1nccc1NC(=O)CCl 0.0761, O=C(CCl)NCCC1=CCCCC1 0.0168, Cc1cc(Cl)ccc1NC(=O)CCl -0.176, C[C@H]1CN(C(=O)CCl)CCN1C(=O)c1cnn(C)c1.Cl -0.0598, O=C(CCl)N1CCC(S(=O)(=O)c2ccc(F)cc2)CC1 -0.0227, C#Cc1cccc(NC(=O)CCl)c1 -0.274, Cc1ncc2c(n1)CCN(C(=O)CCl)C2 0.163, O=C(CCl)Nc1cccc(C(=O)N2CCSCC2)c1 -0.111, O=C(CCl)Nc1ccc(Cl)c(F)c1 0.155, CN(Cc1nc2ccccc2[nH]1)C(=O)CCl.Cl -0.0146, O=C(CCl)N1CCOCCC1c1ccccc1 (stereo not given) -0.0175, Cc1cccnc1NC(=O)C1CCN(C(=O)CCl)CC1.Cl -0.025, N#Cc1ccccc1N1CCN(C(=O)CCl)CC1 -0.271, CN1c2ccccc2C(NC(=O)CCl)CS1(=O)=O (stereo not given) 0.318, Cl.Cn1ncc2c1CC(NC(=O)CCl)CC2 (stereo not given) -0.0206, Cc1n[nH]c2c1CN(C(=O)CCl)CC2 0.184, Cc1cccc2nc(CCNC(=O)CCl)cn12.Cl -0.0623, Cc1ccc(C(=O)NCCNC(=O)CCl)cc1 -0.05, Cc1cccc(NC(=O)[C@@H]2CCCN2C(=O)CCl)n1 -0.0478, Cc1cc(CC(C)NC(=O)CCl)n[nH]1 (stereo not given) 0.0799, Cc1ccc(N2CCC(NC(=O)CCl)C2=O)cc1 (stereo not given) -0.0995, O=C(CCl)Nc1ccccc1C(F)(F)F 0.00522, CNC(=O)C1(NC(=O)CCl)CCCCC1 0.00317, O=C(CCl)N1CC2(CCOCC2)C1 0.161, Cc1n[nH]c(=O)c2c(NC(=O)CCl)oc(C)c12 0.0565, Cc1cnc2[nH]cc(CCNC(=O)CCl)c2c1 0.199, CNC(=O)C1CCN(C(=O)CCl)CC1 0.16, O=C(CCl)NCCc1cccc2ccccc12 -0.0396, Cc1cccc(N(CCC#N)C(=O)CCl)c1C -0.0126, COCC1C=CCCN1C(=O)CCl (stereo not given) -0.00365, O=C(CCl)N(Cc1ccsc1)C1CC1 0.054, Cl.Cn1ncc2c1CCCC2NC(=O)CCl (stereo not given) -0.0371, O=C(CCl)NCCc1ccc2c(c1)OCCO2 0.0882
